High-throughput results (PubChem)
Sampled rows, rich in hits. Any-hit rate of the full collection: about 11%.
HPGD block: inhibitors of human 15-hydroxyprostaglandin dehydrogenase (HPGD) | P15428 | purified HPGD, NADH fluorescence kinetic, PGE2 substrate | Potency, µM, hits mostly inhibitors | hit rate 4.3% among 150,000 | AID 894
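20 nM HPGD preincubated 15 min at room temperature with compound in 50 mM Tris-HCl pH 8, 0.01% Tween 20. Started with 1 mM NAD+ and 30 uM prostaglandin E2; NADH fluorescence (360/450 nm) read 5 times over 30-s intervals, last minus first.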
PNC assembly inh: blocks assembly of the perinucleolar compartment; PC3M PTB-GFP, PNC prevalence imaging, 16 h; stronger effect = lower value; activity change (PNC), negative = inhibition, % at 10 µM; hit rate 3.1% among 140,000;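 active = readout at or below -70, meaning at least 70% loss of cells showing the perinucleolar compartment, a nuclear body marking cancer cells; inconclusive = readout between -30 and a set limit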
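Read-out is percentage of cells bearing a perinucleolar compartment, from automated 20x imaging of fixed, Hoechst-stained PC3M PTB-GFP cells. Cells were seeded 4 h, then exposed 16 h to compound (23 nl of library stock) in duplicate plates.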
ALDH1A1 inh: blocks purified human ALDH1A1 activity; AID 1030; Purified ALDH1A1, NADH fluorescence, propionaldehyde substrate; P00352; hit rate 7.3% among 220,000; Potency, µM (top dose mostly 75.3 µM), hits mostly inhibitors
Target sequence (P00352 whole entry, looked up): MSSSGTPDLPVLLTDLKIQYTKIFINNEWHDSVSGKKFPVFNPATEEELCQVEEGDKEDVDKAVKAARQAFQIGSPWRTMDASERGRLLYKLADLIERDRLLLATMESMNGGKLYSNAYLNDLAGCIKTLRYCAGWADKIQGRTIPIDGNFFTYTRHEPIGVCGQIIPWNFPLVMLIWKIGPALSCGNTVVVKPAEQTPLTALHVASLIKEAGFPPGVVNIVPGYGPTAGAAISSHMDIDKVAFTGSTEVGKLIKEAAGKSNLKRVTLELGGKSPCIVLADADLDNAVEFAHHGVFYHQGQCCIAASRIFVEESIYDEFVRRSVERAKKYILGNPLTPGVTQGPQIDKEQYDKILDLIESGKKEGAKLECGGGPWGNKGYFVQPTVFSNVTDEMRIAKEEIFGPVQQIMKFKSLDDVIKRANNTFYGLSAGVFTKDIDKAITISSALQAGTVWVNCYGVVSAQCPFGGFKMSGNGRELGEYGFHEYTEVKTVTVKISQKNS
Of the large screens only hits and unclear results are named; the others gave an inactive call. Unless noted, calls follow the shape of the dose curve; as a rule, active = well fitted inhibition curve with a large enough effect (not every such curve was filed as active); inconclusive = small, poorly fitted or top-dose-only effect, or another doubt; inactive = no such curve, though single readings can be large or run the other way.

Cc1ccc(NC(=S)NC(=O)c2c(-c3ccccc3Cl)noc2C)cc1	ALDH1A1 inh 7.9µM
CCOC(=O)C1CCN(S(=O)(=O)c2ccc(OC)c(Cl)c2Cl)CC1	ALDH1A1 inh 6.3µM
Cn1c(SCC(=O)NCCN2C(=O)CSC2=O)nnc1-c1ccccc1	PNC assembly inh -81.7
C=CCN(CCNP(=O)(OCC)OCC)CP(=O)(OCC)OCC	none
CN(C)C=Nc1nonc1-c1ccccc1	none (no result: HPGD block, PNC assembly inh)
O=C(Nc1ccc(Cl)cc1C(F)(F)F)C(Sc1nnc(-c2cccs2)o1)c1ccccc1 (stereo unspecified)	ALDH1A1 inh 2.82µM (no result: HPGD block)
CCc1cccc(CC)c1NC(=O)COC(=O)c1ccc(F)c(S(=O)(=O)N(CC)CC)c1	none
CCCOc1ccc(-c2cnc(N)s2)cc1	ALDH1A1 inh inconclusive
O=S(=O)(c1ccccc1)N(CC(O)COc1ccccc1)c1ccccc1 (stereo unspecified)	none (no result: HPGD block, PNC assembly inh)
Cc1ccc(Nc2nc(N3CCN(C)CC3)nc(N)c2[N+](=O)[O-])cc1C	HPGD block inconclusive
COc1cccc(/C=N/NC(=O)CN(C2=NS(=O)(=O)c3ccccc32)c2ccccc2)c1	none
COc1ccc(S(=O)(=O)N(C(C)=O)c2ccc3oc(=O)sc3c2)cc1	HPGD block 20µM, ALDH1A1 inh inconclusive
CCN(CC)S(=O)(=O)c1ccc2c(c1)c(=O)c(C(=O)NCCCN(C)c1ccccc1)cn2C	none
Cc1cc(O)c(/C=N/Nc2ccccc2Cl)c(=O)o1	ALDH1A1 inh 10µM
Cn1cc(CNCc2cn(C)nc2-c2ccc(C3CCCCC3)cc2)cn1	none (no result: HPGD block, PNC assembly inh)
O=C(CCCc1ccccc1)NCc1cn2ccsc2n1	none
O=c1n(-c2ccccc2)c(=O)n2n1CCCC2	PNC assembly inh -120.4
CCOc1ccc(/C=C/C(=O)c2ccccc2)cc1	none (no result: HPGD block, PNC assembly inh)
COc1ccccc1CN(Cc1cc2cc(C)ccc2[nH]c1=O)Cc1nnnn1CC1CCCO1 (stereo unspecified)	ALDH1A1 inh inconclusive
CCN(CC)c1ccc(NC(=O)C2CCCN(S(=O)(=O)c3cccnc3)C2)c(C)c1 (stereo unspecified)	none
Cc1nc(SCC(=O)N2CCN(c3ccccc3)CC2)c2oc3ccccc3c2n1	HPGD block inconclusive, ALDH1A1 inh 39.8µM
CC1=CC(C)(C)N(S(=O)(=O)c2ccc(F)cc2)c2ccccc21	PNC assembly inh inconclusive
Clc1cccc(CN2CCC(Cc3ccccc3)CC2)c1	ALDH1A1 inh 20µM (no result: HPGD block)
C=CCn1c(SCC#N)nc2c(c1=O)C(C)(C)Cc1ccccc1-2	ALDH1A1 inh inconclusive
C=CCc1ccccc1OCC(=O)N/N=C/c1ccc(OC(C)=O)cc1OC(C)=O	none
COc1ccc(S(=O)(=O)N[C@@H](Cc2ccccc2)C(=O)N2CC[C@@]3(O)CCCC[C@H]3C2)cc1	PNC assembly inh -87.7
CCCc1cc(C(=O)Cc2ccc(F)cc2)c(O)cc1O	none
Cn1ccnc1SCC(=O)Nc1cccc([N+](=O)[O-])c1	none (no result: HPGD block, PNC assembly inh)
CCCc1cc(C(=O)Nc2ccccc2C(=O)OC)no1	none
CC1(C)Cc2c(C#N)c(N3CCCC3)nc(-c3ccco3)c2CO1	HPGD block inconclusive, ALDH1A1 inh inconclusive
O=c1[nH]c2cc(S(=O)(=O)CCO)ccc2o1	none (no result: HPGD block, PNC assembly inh)
O=C1CNC(=O)N1CC(O)Cn1c2ccccc2c2ccccc21 (stereo unspecified)	none (no result: HPGD block, PNC assembly inh)
O=C(NCc1ccccc1)c1nc[nH]c1C(=O)NCc1ccccc1	ALDH1A1 inh 2.5µM (no result: HPGD block, PNC assembly inh)
O=C(O)C(Cc1ccccc1)N1C(=O)/C(=C/c2cccc3ccccc23)SC1=S (stereo unspecified)	HPGD block 14.1µM, ALDH1A1 inh inconclusive
c1ccc2c(c1)C(=Nn1cnnc1)c1ccccc1-2	ALDH1A1 inh inconclusive
CN(C)S(=O)(=O)c1cccc(NC(=O)COC(=O)CCOc2ccccc2)c1	none (no result: HPGD block, PNC assembly inh)
Cc1cccc(C)c1NC(=O)N1CCC(N2CCCCC2)CC1	none
Nc1ccc(-c2cc(N)n(-c3ccccc3)n2)cc1	PNC assembly inh inconclusive, ALDH1A1 inh 11µM
CCOC(=O)c1c(-c2ccc(OC)cc2)csc1/N=C/N(C)C	none
CC(C)Sc1nc2ccccc2[nH]1	none (no result: HPGD block, PNC assembly inh)
O=C(c1ccc(S(=O)(=O)c2ccc(F)cc2)c([N+](=O)[O-])c1)N1CCCCCC1	PNC assembly inh -119
O=C1[C@H]2O[C@@H]2[C@@H](O)[C@H]2[C@H]1CCn1c(=O)n(Cc3cc4c(cc3Cl)OCO4)c(=O)n12	none (no result: HPGD block, PNC assembly inh)
N#Cc1cccc(-c2nccc(NCc3cccs3)n2)c1	none (no result: HPGD block, PNC assembly inh)
Cc1ccc(C(=O)Nc2ccc3cn[nH]c3c2)cc1S(=O)(=O)N1CCOCC1	none (no result: HPGD block, PNC assembly inh)
O=C(N/N=C\c1cccc(Cl)c1)c1n[nH]c2c1CCCC2	ALDH1A1 inh inconclusive
Cc1ccc(-c2cc(C(=O)Nc3ccc4c(c3)OCCO4)c3ccccc3n2)cc1	none
COc1cc(Cl)cc(C2NC(=S)NC(c3ccccc3)=C2C(C)=O)c1OCC(=O)O (stereo unspecified)	none (no result: HPGD block, PNC assembly inh)
CCN(CC)S(=O)(=O)c1cccc(C(=O)N/N=C/c2ccc(O)c(O)c2O)c1	HPGD block 25.1µM, ALDH1A1 inh 8.91µM
CCOC(=O)c1cc(CC)sc1NC(=O)c1ccc(N2CCOCC2)c([N+](=O)[O-])c1	none
CCn1c(SCc2ccccc2)nnc1C1CCCCC1	ALDH1A1 inh inconclusive (no result: HPGD block)
CN(C)c1ccc(/C=C2\C(=O)Nc3ccccc32)cc1	HPGD block inconclusive, ALDH1A1 inh 7.1µM (no result: PNC assembly inh)
C=CCN1/C(=C(\C#N)C2=NS(=O)(=O)c3ccccc32)N(C)c2ccccc21	HPGD block 14.1µM
CCN(CC)c1ccc2cc(C#N)c(=O)oc2c1	none (no result: HPGD block, PNC assembly inh)
O=C(NCCOC(=O)c1cccs1)c1cccnc1	ALDH1A1 inh inconclusive
COc1ccc(OCc2cccc(C(=O)NN)c2)cc1	PNC assembly inh inconclusive, ALDH1A1 inh 0.316µM
CCC(=O)NNc1nc2c(Cl)cccc2s1	none (no result: HPGD block, PNC assembly inh)
COc1ccc(CCN2C(=S)N(C)C(=O)C2CC(=O)Nc2ccc(F)cc2)cc1 (stereo unspecified)	ALDH1A1 inh 1.26µM (no result: HPGD block, PNC assembly inh)
CSc1ccc(C(=S)N2CCN(CCO)CC2)cc1	HPGD block 25.1µM, PNC assembly inh inconclusive, ALDH1A1 inh 22.4µM
NS(=O)(=O)c1ccc(NCc2cc(Cl)ccc2OCc2ccccc2F)cc1	none
Cc1c(NC(=S)N/N=C\c2ccccc2O)c(=O)n(-c2ccccc2)n1C	HPGD block inconclusive
O=C(CSc1nc(O)c(C2CCCCC2)c(=O)[nH]1)Nc1ccc(Cl)cc1	PNC assembly inh -112
Cc1ccc(NC(=S)N(Cc2ccco2)C2CCN(C(C)C)CC2)cc1	ALDH1A1 inh inconclusive
Cc1c2ccccc2c(C)c2c1ccc1ccccc12	HPGD block inconclusive (no result: PNC assembly inh)
CC(C)c1ccc(-n2cnn(-c3ncccc3[N+](=O)[O-])c2=O)cc1	ALDH1A1 inh 14µM (no result: HPGD block, PNC assembly inh)
CC(=O)Nc1ccc(Oc2ccc(-c3noc(C)n3)cc2)cc1	HPGD block 7.9µM
Cc1cc(C)n(-c2ccc(C(=O)OCC(=O)Nc3ccc([N+](=O)[O-])cc3)cc2)n1	PNC assembly inh inconclusive
O=C(c1cc([N+](=O)[O-])ccc1N1CCOCC1)N1CCCCC1	none
CCc1cccc(CC)c1NC(=S)NCC(c1cccnc1)N(C)C (stereo unspecified)	none (no result: HPGD block, PNC assembly inh)
